Experimental data reported in PubChem BioAssay AID652040 (Broad Institute, 2013).
Entries with a potency or affinity are not part of this list. The source made the active and inactive calls.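 Rule for the calls: active = falling luciferase signal whose fitted half-maximal concentration is at most twice the top tested dose; inconclusive = flat inhibition between 30 and 70% or a poor curve fit; inactive = the rest.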

Assay: off-target signal loss in HeLa-CEM21 co-culture – HeLa F-luc CTL cells, cherry-picked, counter-screen for HIV-1 Env fusion inhibitor project, dose response (AID 652040);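 note: 0% = median of neutral control wells and -100% = doxycycline 40 µg/mL wells; more negative values mean stronger loss of luciferase signal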
Details: HeLa-F-luc CTL cells with CEM21, firefly luciferase counterscreen; series mostly up to 35 µM

| SMILES | outcome | activity change, negative = inhibition |
| --- | --- | --- |
| Cc1ccc(S(=O)(=O)NCC(=O)OCC(=O)NCc2ccc3c(c2)OCO3)cc1 | inactive | – |
| C[C@H]1NC(=O)[C@@]2(C)[C@H](c3ccccc3)[C@H]3COc4ccccc4[C@@H]3N2C1=O | inactive | – |
| O=C(NCc1ccccc1)[C@@H]1CCCN1C(=O)[C@@H]1CCCN1C(=O)c1cccc2ccccc12 | inactive | – |
| Cc1onc(-c2ccccc2)c1C(=O)Nc1ccc(Br)cc1Cl | inactive | – |
| O=C(OCCOc1cccc(Cl)c1)c1cc(S(=O)(=O)N2CCCCC2)ccc1N1CCOCC1 | inactive | – |
| Cn1c(C(=O)N2CCN(c3nc4ccccc4s3)CC2)cc2sccc21 | inactive | – |
| CCCCCCCn1c2c(c(=N)c3c1CCC3)CCCC2 | inactive | – |
| C[C@@H]1CN([C@H](C)CO)C(=O)c2cccc(NC(=O)c3ccncc3)c2O[C@@H]1CN(C)Cc1ccc(C(=O)O)cc1 | inactive | – |
| Cc1ccc(S(=O)(=O)N(C)c2ccc(C(=O)N3CCN(Cc4ccc5c(c4)OCO5)CC3)cc2)cc1 | inactive | – |
| c1coc(CNc2c3c(nc4ccccc24)CCC3)c1 | inactive | – |
| O=C(CN1CCN(Cc2ccc(Cl)cc2)C1=O)NCCCN1CCN(c2ccc(F)cc2)CC1 | inactive | – |
| Cc1ccc(OCCN2CCN(c3ncnc4sc(C)c(C)c34)CC2)cc1 | inactive | – |
| COc1ccc(/C(C)=N/NC(=O)c2cccc(S(=O)(=O)N3CCCC3)c2)c(O)c1 | – | 27.9% [at 8 µM] (inactive) |
| CCCc1cc(C(=O)NCc2ccc(OC)cc2)no1 | inactive | – |
| Cc1ccc(NC(=O)c2ccc(OCC3CCCO3)cc2)cc1Cl (stereo not given) | inactive | – |
| O=C(Nc1ccc(N2CCN(C(=O)c3ccc(Cl)cc3)CC2)cc1)c1ccc2c(c1)OCCO2 | inactive | – |
| CCCCn1c(CN(C)Cc2ccccc2)nc2c1c(=O)n(C)c(=O)n2C | inactive | – |
| CCCCCCCCN1C(=O)[C@H](CC(=O)NCc2cccs2)C[C@@]2(C(=O)OCC)CCCC=C12 | inactive | – |
| Nc1nc2c(ncn2[C@@H]2O[C@H](C(=O)NCC(c3ccccc3)c3ccccc3)[C@@H](O)[C@H]2O)c(=O)[nH]1 | inactive | – |
| COc1ccc(S(=O)(=O)N2CCCCC2)cc1NC(=O)CN(Cc1ccco1)Cc1ccco1 | inactive | – |

| SMILES | outcome | activity change, negative = inhibition |
| --- | --- | --- |
| Nc1ccn([C@@H]2O[C@H](C(=O)NCc3ccc4c(c3)OCO4)[C@@H](O)[C@H]2O)c(=O)n1 | inactive | – |
| O=C(Nc1cccc(C(F)(F)F)c1)c1ccc(Cn2cc(Br)cn2)o1 | inactive | – |
| CC1Cc2cc(-c3csc(NC(=O)Cc4cccs4)n3)ccc2N1S(C)(=O)=O (stereo not given) | inactive | – |
| CCc1nnc(NC(=O)[C@@H](NC(=O)c2cccc(S(=O)(=O)N(CC)CC)c2)C(C)C)s1 | inactive | – |
| Cc1ccc(-n2nnnc2-c2cnn(-c3ccc(F)cc3)c2C(F)(F)F)cc1 | inactive | – |
| Cn1c(CN2CCCCC2)nc2cc(NC(=O)c3ccc(Cl)cc3)ccc21 | inactive | – |
| COc1ccccc1-c1c(-c2ccc(O)cc2O)n[nH]c1C(F)(F)F | inactive | – |
| O=C(COC(=O)c1cc(S(=O)(=O)N2CCOCC2)ccc1O)NCc1ccc2c(c1)OCO2 | inactive | – |
| COc1ccc(OCC(=O)Nc2ccccc2N2CCCCC2)cc1 | inactive | – |
| CCOC(=O)[C@@H]1[C@H]2COc3cc(OC)ccc3[C@H]2N2C(=O)N(c3ccc(C(F)(F)F)cc3)C(=O)[C@]12C | inactive | – |
| Clc1ccc2c(c1)C(C1=NCCN1)c1ccccc1CS2 (stereo not given) | inactive | – |
| CCc1nc2ccccc2c(C(=O)OCC(=O)Nc2cccc(S(=O)(=O)N3CCOCC3)c2)c1C | inactive | – |
| CCC(=O)N(C)C(c1ccccc1Cl)c1nnnn1-c1c(C)cccc1C (stereo not given) | inactive | – |
| O=C(c1ccccc1)N1CCN(c2ncnc3sc4c(c23)CCC4)CC1 | inactive | – |
| CN1CC(c2ccccc2)C2(SC(=S)N(Cc3ccco3)C2=O)C12C(=O)Nc1ccccc12 (stereo not given) | inactive | – |
| Cc1ccccc1-n1c(=O)c2ccccc2n2cnnc12 | inactive | – |
| CCn1ncc(C2=NOC(C(=O)Nc3ccc(C)cc3)C2)c1C (stereo not given) | inactive | – |
| Cc1ccc(Cn2nnnc2CN2CCC(c3nc4ccc(Cl)cc4[nH]3)CC2)cc1 | inactive | – |
| Cc1nc2ccc(NC(=O)c3cc(S(=O)(=O)N(C)c4ccccc4)ccc3Cl)cc2s1 | inactive | – |
| CCCCNC(=O)C[C@H]1C[C@@]2(C(=O)OC)C(=C[C@H](C(C)(C)C)O[C@@H]2C)N(Cc2ccc3c(c2)OCO3)C1=O | inactive | – |
